Only some compounds are listed: those with a hit (about 4.9% of all), similar ones and a draw of the others.
PP5 inh = inhibitors of human protein phosphatase 5 (PP5). P53041. 0.18% of 320,000 active. purified PP5c, OMFP substrate fluorescence. inhibition, % at 6.7 µM. AID 1987;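 active = inhibition above the campaign's mean inhibition across all tested compounds plus 3 SD, cut at about 9.5% in these data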
CSC inhib = cancer stem cell inhibition | cancer stem cell-like cells viability, luminescence | inhibition, % at 7.5 µM | 1.1% of 300,000 active; in the data active = inhibition above about 75%; inconclusive = no clear call, values can overlap the other calls; tested in HMLE shEcad cells
Calb FLC = C. albicans growth modulation with fluconazole | 0.57% of 300,000 active | C. albicans CaCi-2 (fluconazole-resistant clinical isolate) + fluconazole, Alamar Blue growth, 48 h | growth inhibition, % (concentration not given with the values);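 active = growth inhibition above about 58% in most replicates, limit read from the data, passing the limit was not always enough; inconclusive = exactly half the replicates above a set limit; inactive = most replicates below a set limit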;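 note: all wells also contain fluconazole at 8 µg/ml as a sub-toxic cotreatment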
Beta apoptosis = beta cell apoptosis inhibition; INS-1E cytokine-induced death, ATP luminescence, 48 h; percent of positive-control rescue, neutral wells zero; protection from apoptosis, % (concentration not given with the values); 0.8% of 300,000 active;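 active = Every replicate reaches about 75%, or at least half do and their mean reaches it too, limit read from the data; inconclusive = At least half of replicates reach the limit but their mean does not; inactive = Under half of replicates reach the limit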;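 note: higher means more ATP so stronger rescue from cytokine killing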
PP1 counter = PP1-alpha (human) inhibition in PP5 counter-screen; purified PP1alpha, OMFP fluorescence; inhibition, % at 6.7 µM; 0.9% of 320,000 active;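 active = inhibition above the mean inhibition of all tested compounds plus 3 SD, computed separately for each screening campaign, cut at about 15% in these data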
Target sequence (P62136 whole entry, looked up): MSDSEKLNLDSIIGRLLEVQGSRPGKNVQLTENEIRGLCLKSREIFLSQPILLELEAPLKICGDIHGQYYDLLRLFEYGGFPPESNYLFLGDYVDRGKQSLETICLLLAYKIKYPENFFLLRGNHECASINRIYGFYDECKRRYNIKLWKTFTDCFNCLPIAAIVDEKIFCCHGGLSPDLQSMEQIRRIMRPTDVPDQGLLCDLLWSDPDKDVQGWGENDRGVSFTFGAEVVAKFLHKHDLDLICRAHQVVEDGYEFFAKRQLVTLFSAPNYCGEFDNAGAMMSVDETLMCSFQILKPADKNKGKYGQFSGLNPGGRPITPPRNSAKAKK
Mdm2-MdmX inh = inhibitors of human Mdm2/MdmX interaction; O15151+Q00987; SaOS-2 split-luciferase Mdm2/MdmX complementation, luminescence; inhibition, % at 8 µM; 3% of 330,000 active;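 active = inhibition of at least 50% at 8 µM in the primary screen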
Mdm2-MdmX conf = human Mdm2/MdmX binding inhibition, confirmed; shares compounds with Mdm2-MdmX inh; luminescent assay; inhibition, % at 8 µM; 55% of 10,000 active; in the data active = inhibition above about 40%
Full FLuc ctr = inhibits full-length luciferase, flagging false Mdm2/MdmX hits. shares compounds with Mdm2-MdmX inh. SaOS-2 full-length luciferase counterscreen, luminescence. inhibition, % at 8 µM. 77% of 6,200 active;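 active = mean inhibition at 8 µM reaching about 37%, which flags the compound as non-specific, limit read from the data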;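 note: p53-null SaOS-2 cells with luciferase driven by a doxycycline-inducible promoter; compound on cells about two nights before reading with doxycycline added after day one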
Of the large screens only hits and unclear results are named; the others gave an inactive call (follow-up assays come after a bar, where shown).

COc1ccc(-c2cc(C)no2)cc1S(=O)(=O)N(C)c1ccc(C)cc1	Mdm2-MdmX inh 63.0 | Mdm2-MdmX conf 49.8 | Full FLuc ctr 60.1
Cc1ccc(NC(=O)Cn2nnc(C(=O)NCc3cccs3)c2N)cc1	none
O=C(NCCCN1CCOCC1)c1cc(-c2ccccc2)nc2ccccc12	none
Cc1ccc2oc(-c3cccc(NC(=O)/C=C/c4cccc([N+](=O)[O-])c4)c3C)nc2c1	none (no result: CSC inhib)
Cc1cccc(Nc2ncnc3ccc(Br)cc23)c1	Mdm2-MdmX inh 75.5 | Mdm2-MdmX conf 58.8 | Full FLuc ctr inactive
CC(=O)NCCNc1nc2c(-c3cccc(C)c3)nnn2c2ccccc12	none
O=C(C#Cc1ccccc1)c1ccc([N+](=O)[O-])cc1	Mdm2-MdmX inh 96.7 (no result: PP5 inh, CSC inhib, Beta apoptosis, PP1 counter) | Mdm2-MdmX conf 82.0 | Full FLuc ctr 57.7
COc1ccc2c(c1)O[C@@H](c1cccc(C(F)(F)F)c1)[C@H](O)C2=O	Mdm2-MdmX inh 55 | Mdm2-MdmX conf 60 | Full FLuc ctr 36
Cc1cc(C)n(CCC(=O)N/N=C/c2c(O)ccc3ccccc23)n1	Beta apoptosis 93, Mdm2-MdmX inh 73 | Mdm2-MdmX conf 78 | Full FLuc ctr 52
CCOC(=O)C(=O)Nc1nc(-c2ccc3c(c2)CCN3C(=O)C2CC2)c(C)s1	none
COc1ccccc1N1CCN(C(=O)c2ccc3[nH]c(C)c(C)c3c2)CC1	Mdm2-MdmX inh 51 | Mdm2-MdmX conf 63 | Full FLuc ctr 66
CCCCNC(=O)c1c(N)n(/N=C/c2ccccn2)c2nc3ccccc3nc12	Mdm2-MdmX inh 60 | Mdm2-MdmX conf inactive | Full FLuc ctr 72
Cn1nc(C(F)(F)F)c2cc(C(=O)Nc3ccc(C(F)(F)F)cc3)sc21	Mdm2-MdmX inh 61 | Mdm2-MdmX conf inactive
Cc1ccc(S(=O)(=O)Nc2ccccc2-c2ccccc2NS(=O)(=O)c2ccc(C)cc2)cc1	CSC inhib inconclusive
CCN1CCN(c2ccc(S(=O)(=O)N3CCCCC3)cc2NC(=O)c2ccc([N+](=O)[O-])o2)CC1	Beta apoptosis 102, Mdm2-MdmX inh 53 | Mdm2-MdmX conf inactive
CSc1cc(-c2ccccc2)n(Cc2c(Cl)cccc2Cl)c(=O)c1C#N	Mdm2-MdmX inh 65.7 | Mdm2-MdmX conf 50.8 | Full FLuc ctr 68.8
O=C1c2ccccc2C(=O)c2c1oc(C(F)(F)F)c2C(=O)c1ccccc1	CSC inhib 117, Beta apoptosis 123, Mdm2-MdmX inh 84 | Mdm2-MdmX conf 82 | Full FLuc ctr 50
COc1cc(-n2c(=O)c3ccccc3n(CC(=O)c3ccc(F)cc3)c2=O)cc(OC)c1OC	none
CC(C)(C)c1ccc(S(=O)(=O)N2CCN(c3ccccn3)CC2)cc1	none
CC1(C)C(=O)N(c2ccccc2)C1c1ccccc1O (stereo not drawn)	CSC inhib inconclusive, Mdm2-MdmX inh 59.3 | Mdm2-MdmX conf 46.4 | Full FLuc ctr 74.7
C=CC1CN(C(=O)OCC(Cl)(Cl)Cl)C2CC3c4ccc(OC)cc4NC3C3CC1C2CO3 (stereo not drawn)	Mdm2-MdmX inh 56.9 | Mdm2-MdmX conf inactive
Cc1ccc(NC(=O)CCc2c[nH]c3ccccc23)nc1	Mdm2-MdmX inh 83 (no result: CSC inhib, Beta apoptosis) | Mdm2-MdmX conf 73 | Full FLuc ctr 52
Cc1nn(CC(=O)N2CCC(C(N)=O)CC2)c(=O)c2nn(-c3ccccc3)c(C)c12	none
COc1cccc(C2/C(=C(\O)c3ccc4c(c3)OCCO4)C(=O)C(=O)N2CCCN2CCOCC2)c1OC (stereo not drawn)	none
CSc1ccc(NC(=O)NCc2ccccc2)cc1	none
Cc1cc(C)c(C#N)c(SCc2nnc(-c3ccccc3)o2)n1	Mdm2-MdmX inh 85 (no result: CSC inhib) | Mdm2-MdmX conf 91 | Full FLuc ctr 49
COc1ccccc1CCN1CCCC(CN(C)C(=O)CCC(=O)N(C)C)C1 (stereo not drawn)	none
CCN(CC(=O)Nc1c(F)cccc1F)C(=O)c1ccc(C#N)cc1	none (no result: Calb FLC)
COc1ccc2c(-c3ccc(SC)cc3)c(-c3ccc(S(C)(=O)=O)cc3)sc2c1	none (no result: PP5 inh, Calb FLC, PP1 counter)
COC(=O)c1c(NC(=O)c2ccc([N+](=O)[O-])o2)sc2c1CCN(C(C)C)C2	Mdm2-MdmX inh 97.4 | Mdm2-MdmX conf 98.5 | Full FLuc ctr 47.7
Nc1nc(SCc2ccccc2Cl)ns1	none
CCCCN1C(=N)N([C@@H](CCC)CN2CCC[C@H]2CN2C(N)=NC[C@H]2C(C)C)C[C@H]1[C@H](C)CC	none (no result: PP5 inh, CSC inhib, Calb FLC, Beta apoptosis, PP1 counter)
COc1ccc(C2=NN(S(C)(=O)=O)C(c3cccs3)C2)cc1OC (stereo not drawn)	none
CN(C)CC(=O)N1c2ccccc2CCc2ccc(NC(=O)c3ccc(N)cc3)cc21	none
Cc1cc(C(=O)NC2CCCc3c2cnn3-c2ccc(C)c(C)c2)nc(C)n1 (stereo not drawn)	none
COc1cccc(NC(=O)c2nnn(CC(=O)Nc3cc(C)cc(C)c3)c2N)c1	Mdm2-MdmX inh 74 (no result: Beta apoptosis) | Mdm2-MdmX conf inactive
CCOC(=O)c1ccc(CNC(=O)c2cc(COc3ccccc3SC)on2)o1	none
CC(C)Oc1ccc(CNC(=O)Cn2c(=O)c3cccn3c3cccnc32)cc1	none
COc1ccccc1CN1CCNC(=O)C1CC(=O)NC1CCCCCC1 (stereo not drawn)	none
N#C/C(=C\c1ccc([N+](=O)[O-])o1)c1nc2ccccc2[nH]1	CSC inhib inconclusive, Beta apoptosis 100, Mdm2-MdmX inh 97 | Mdm2-MdmX conf 70 | Full FLuc ctr 61
O=c1c2cc3ccccc3n2cnn1Cc1ccccc1F	Mdm2-MdmX inh 53.7 | Mdm2-MdmX conf 40.6 | Full FLuc ctr 84.1
COC(=O)c1cc(C(=O)N2CCN(c3ccccc3OC)CC2)cc([N+](=O)[O-])c1	Mdm2-MdmX inh 52 | Mdm2-MdmX conf 56 | Full FLuc ctr 60
COC(=O)/N=C/c1c(NCc2ccccc2)nc2c(C)cccn2c1=O	Mdm2-MdmX inh 70 | Mdm2-MdmX conf inactive
Cc1cc(C)c(OCC(=O)Nc2nc(-c3ccccn3)cs2)c(C)c1	Mdm2-MdmX inh 53 | Mdm2-MdmX conf inactive | Full FLuc ctr 46
CSc1ncccc1C(=O)OCC(=O)Nc1ccc2c(c1)CCC2	none (no result: Calb FLC)
Cc1ccc(N(CC(=O)Nc2cc(Cl)ccc2Oc2ccccc2)S(C)(=O)=O)c(C)c1	none
Cc1ccc(/C=C2\SC(=S)N(CCC(=O)N3CCCCC3)C2=O)cc1	Mdm2-MdmX inh 72 (no result: CSC inhib) | Mdm2-MdmX conf 66 | Full FLuc ctr 122
O=C(/C=C\c1ccco1)Nc1cc([N+](=O)[O-])ccc1F	Mdm2-MdmX inh 59 (no result: CSC inhib) | Mdm2-MdmX conf 58 | Full FLuc ctr 124
COc1ccc(Cc2nc3ccc(C(=O)NC(C)Cc4ncccc4C)cc3o2)cc1OC (stereo not drawn)	none
Cc1sc(NC(=O)c2ccco2)nc1-c1ccc2c(c1)CC(C)N2C(=O)C1CC1 (stereo not drawn)	Mdm2-MdmX inh 85 | Mdm2-MdmX conf 55 | Full FLuc ctr 53
CC(=O)c1ccc(NC(=O)CSc2nnc(NC(=O)c3ccco3)s2)cc1	none
